# Data: PubChem BioAssay (NCATS)
# Values without a mark were called inactive. Records with an inconclusive call do not appear. Activity calls are given as the source filed them. Unless noted, calls come from the whole dose curve; as a rule, active = well fitted curve in either direction with a large enough effect (not every such curve was filed as active); inconclusive = small, poorly fitted or top-dose-only effect, or another doubt; inactive = flat fitted curve, though single readings scatter.
# Experiments:
# [1] = biological target: Lysosomal acid glucosylceramidase (Homo sapiens) (UniProt P04062); experiment: Glucocerebrosidase-p2 (AID 348; in the data active = potency below about 10 µM; note: potency is the fitted concentration of half-maximal effect); details: purified GBA, blue fluorogenic substrate, 40 min
# Chain of Lysosomal acid glucosylceramidase (Homo sapiens) (P04062 whole entry, looked up): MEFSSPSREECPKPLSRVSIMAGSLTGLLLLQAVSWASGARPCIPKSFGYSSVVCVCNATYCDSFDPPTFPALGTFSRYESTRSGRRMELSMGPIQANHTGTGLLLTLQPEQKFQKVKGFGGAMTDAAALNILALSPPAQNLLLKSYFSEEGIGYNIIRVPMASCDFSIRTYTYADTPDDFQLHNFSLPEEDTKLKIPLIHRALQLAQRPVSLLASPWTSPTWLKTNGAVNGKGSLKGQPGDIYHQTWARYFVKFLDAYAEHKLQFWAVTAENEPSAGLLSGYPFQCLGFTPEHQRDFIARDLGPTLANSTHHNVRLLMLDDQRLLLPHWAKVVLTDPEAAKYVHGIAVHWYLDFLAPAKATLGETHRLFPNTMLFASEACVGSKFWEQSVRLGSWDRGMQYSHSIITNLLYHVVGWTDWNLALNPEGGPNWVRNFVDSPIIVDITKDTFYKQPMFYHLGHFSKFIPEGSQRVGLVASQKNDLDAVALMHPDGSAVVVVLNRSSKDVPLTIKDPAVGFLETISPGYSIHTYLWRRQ
# In short: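 Normal human glucocerebrosidase (0.2 nM) with blue fluorogenic substrate (80 uM final) in citrate/phosphate pH 5.9 with 10mM sodium taurocholate, 0.01% tween-20; 40 min RT, NaOH/glycine stop; fluorescence Ex 365/Em 440; AC50 from a titration from 0.6 nM upwards.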
# [2] = AP1 Signaling Pathway (AID 357); details: ME-180 AP-1-bla reporter, EGF-induced, beta-lactamase ratio, 5 h; at 7.69 µM (top of the series) unless noted;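 note: ME-180 reporter cells stimulated with EGF at its EC50 level; % is set by controls: 0 for no effect and ±100 for the full control effect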
# In short: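 First, ME-180 AP-1-bla cells were cultured overnight at 37 °C in low-serum Opti-MEM. Next, titrated compounds with EC50 EGF were incubated 5 hours. Finally, CCF4 was added for 2.5 hours and the 460/530 nm ratio recorded.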
# [3] = biological target: Cytochrome P450 1A2 (Homo sapiens) (UniProt P05177); experiment: p450-cyp1a2 (AID 410; calls by dose curve; note: potency is the fitted concentration of half-maximal effect;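 for activity change, negative = inhibition: -100% = full effect of reference inhibitor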); details: recombinant CYP1A2, luciferin-ME demethylation, luminescence; series mostly up to 11.4 µM
# Chain of Cytochrome P450 1A2 (Homo sapiens) (P05177 whole entry, looked up): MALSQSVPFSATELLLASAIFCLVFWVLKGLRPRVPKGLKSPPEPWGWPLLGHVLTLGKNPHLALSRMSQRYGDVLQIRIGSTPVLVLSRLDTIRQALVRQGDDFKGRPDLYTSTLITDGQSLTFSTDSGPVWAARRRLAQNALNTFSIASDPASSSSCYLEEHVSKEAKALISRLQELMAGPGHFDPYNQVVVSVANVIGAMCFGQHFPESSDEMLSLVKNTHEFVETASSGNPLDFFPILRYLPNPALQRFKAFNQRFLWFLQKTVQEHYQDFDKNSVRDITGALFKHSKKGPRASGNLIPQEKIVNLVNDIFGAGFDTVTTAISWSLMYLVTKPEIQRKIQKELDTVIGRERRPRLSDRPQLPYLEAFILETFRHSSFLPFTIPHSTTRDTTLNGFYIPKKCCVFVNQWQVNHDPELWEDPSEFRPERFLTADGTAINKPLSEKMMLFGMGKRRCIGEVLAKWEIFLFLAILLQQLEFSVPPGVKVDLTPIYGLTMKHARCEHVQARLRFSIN
# In short: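 Luminescent demethylation readout: Luciferin-ME (100uM, equal to Km) turned over by 20nM CYP1A2 for 60 min at room temperature after NADPH regeneration addition, following 10 min compound preincubation. Normalization used 57 uM furafylline as full inhibition.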
# [4] = NFAT Signaling Pathway (AID 444); details: Jurkat NFAT-bla M1, carbachol, beta-lactamase ratio, 5 h; at 7.69 µM (top of the series) unless noted;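 note: carbachol stimulus at about its EC50 of 1 µM final; % is set by controls: 0 for no effect and ±100 for the full control effect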
# In short: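 Read-out: CCF4 FRET ratio (460 nm/530 nm) after 1 h RT dye loading, used for %activity and AC50 from titration series. Cells: Jurkat NFAT-β-lactamase/M1 line, treated with compound plus 1 uM carbachol for 5 h, 37 °C.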
# [5] = Stat Signaling Pathway (AID 446); details: ME-180 SIE beta-lactamase reporter, IL-6 stimulated, 5 h; at 7.69 µM (top of the series) unless noted;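 note: ME-180 cervical cancer cells given 40 pM IL-6 alongside compound; SIE-controlled beta-lactamase reporter measured as 460/530 nm FRET emission ratio; % is set by controls: 0 for no effect and ±100 for the full control effect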
# In short: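 Overnight-plated ME-180 cells bearing a STAT Inducible Element beta-lactamase reporter; 5 h co-exposure to compound and 40 pM IL-6; values normalized to 300 pM IL-6 and 125 nM JAK inhibitor controls.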
# [6] = biological target: Glucocorticoid receptor (Homo sapiens) (UniProt P04150); experiment: GR-GFP Redistribution (AID 450;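 active = compounds whose dose series gives a full or clear partial fitted curve of increased nuclear translocation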; note: potency is the fitted concentration of half-maximal effect); details: U2OS GR-GFP nuclear translocation, laser cytometry, 2 h
# Chain of Glucocorticoid receptor (Homo sapiens) (P04150 whole entry, looked up, the tested form may be a part): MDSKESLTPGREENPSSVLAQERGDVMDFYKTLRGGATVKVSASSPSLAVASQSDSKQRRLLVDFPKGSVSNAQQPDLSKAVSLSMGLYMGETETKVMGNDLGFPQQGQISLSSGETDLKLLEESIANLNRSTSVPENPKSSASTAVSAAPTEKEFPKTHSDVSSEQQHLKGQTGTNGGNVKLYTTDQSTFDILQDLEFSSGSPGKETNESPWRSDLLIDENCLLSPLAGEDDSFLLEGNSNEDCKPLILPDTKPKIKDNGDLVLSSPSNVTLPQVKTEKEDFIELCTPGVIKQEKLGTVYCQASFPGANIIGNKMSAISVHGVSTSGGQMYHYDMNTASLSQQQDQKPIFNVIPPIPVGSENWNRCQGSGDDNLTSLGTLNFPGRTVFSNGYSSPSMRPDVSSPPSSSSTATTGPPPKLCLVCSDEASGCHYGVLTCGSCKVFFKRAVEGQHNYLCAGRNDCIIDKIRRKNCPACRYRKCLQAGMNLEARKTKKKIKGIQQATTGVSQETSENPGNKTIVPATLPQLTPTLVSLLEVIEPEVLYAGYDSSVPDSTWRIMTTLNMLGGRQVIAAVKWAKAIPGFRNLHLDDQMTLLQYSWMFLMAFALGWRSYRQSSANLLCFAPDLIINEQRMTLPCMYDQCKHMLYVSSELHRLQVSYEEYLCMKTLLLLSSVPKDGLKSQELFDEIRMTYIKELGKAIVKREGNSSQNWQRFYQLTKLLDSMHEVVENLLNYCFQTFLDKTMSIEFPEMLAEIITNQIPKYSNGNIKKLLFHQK
# [7] = biological target: Glucocorticoid receptor (Homo sapiens) (UniProt P04150); experiment: GR-EFC Redistribution (AID 451; calls by dose curve; note: potency is the fitted concentration of half-maximal effect); details: CHO-K1 GR-EFC translocation, beta-gal luminescence, 2 h
# In short: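 Translocation of GR-ED fusion to nuclear EA restores b-gal, read by luminescence after 1 h room-temperature detection. Engineered CHO-K1 biosensor cells, 1,000/well, exposed 2 h at 37 C to titrations up to 46 uM final.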
# [8] = biological target: Mitogen-activated protein kinase 10 (Mus musculus) (UniProt Q61831); experiment: JNK3 AlphaScreen Assay (AID 530); details: JNK3 lysate, c-Jun phosphorylation; series mostly up to 11.4 µM;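 note: kinase came from lysate of stimulated human HepG2 cells; signal reports phosphorylation of biotinylated GST-cJun 1-79 at Ser73 with 10 µM ATP; % is set by controls: 0 for no effect and ±100 for the full control effect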
# In short: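 qHTS titrations with 15 min compound pre-incubation before adding ATP (10 uM final). Read-out: AlphaScreen of Ser73-phosphorylated biotin-GST-cJun using HepG2 lysate JNK3 activated by IL-1β and TNFα.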
# [9] = biological target: 3',5'-cyclic-AMP phosphodiesterase 4B (Homo sapiens) (UniProt Q07343); experiment: qHTS Assay for Inhibitors of PDE-IV (AID 607; active = well fitted activation curve with a large enough effect in the main read-out, with a control signal flat, not every such curve was filed as active; note: % of control where 0% means no effect); details: HEK293 ACTOne CNG channel cells, membrane potential fluorescence; series mostly up to 22.9 µM
# Chain of 3',5'-cyclic-AMP phosphodiesterase 4B (Homo sapiens) (Q07343 whole entry, looked up): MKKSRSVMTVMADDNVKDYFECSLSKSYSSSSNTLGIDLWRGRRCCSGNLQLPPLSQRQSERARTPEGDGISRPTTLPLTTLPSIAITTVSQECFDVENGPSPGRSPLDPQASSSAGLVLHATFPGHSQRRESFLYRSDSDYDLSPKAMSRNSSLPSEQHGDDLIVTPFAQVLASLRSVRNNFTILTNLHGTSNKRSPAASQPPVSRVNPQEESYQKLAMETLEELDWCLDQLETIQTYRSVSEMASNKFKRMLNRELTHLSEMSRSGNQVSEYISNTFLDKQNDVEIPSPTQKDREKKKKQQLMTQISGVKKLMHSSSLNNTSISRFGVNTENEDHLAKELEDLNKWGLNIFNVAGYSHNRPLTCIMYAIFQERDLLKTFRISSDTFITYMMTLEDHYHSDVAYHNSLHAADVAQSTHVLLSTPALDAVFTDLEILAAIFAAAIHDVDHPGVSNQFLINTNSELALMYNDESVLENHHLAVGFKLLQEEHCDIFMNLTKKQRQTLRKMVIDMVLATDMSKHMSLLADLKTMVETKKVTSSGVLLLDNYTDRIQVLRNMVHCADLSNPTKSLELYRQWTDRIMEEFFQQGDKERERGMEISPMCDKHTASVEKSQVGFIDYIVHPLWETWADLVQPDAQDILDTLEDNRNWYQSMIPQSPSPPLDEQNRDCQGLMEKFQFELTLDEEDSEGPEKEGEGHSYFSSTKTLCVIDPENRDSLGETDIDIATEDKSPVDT
# In short: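 Live HEK293 cells with a modified cyclic nucleotide-gated (CNG) channel report intracellular cAMP via membrane-potential dye fluorescence (ex 535/em 590 nm). Endogenous PDE-IV was targeted. Compounds were tested at up to 22.9 uM final; RO 20-1724 100 uM served as control.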
# [10] = biological target: Cytochrome P450 2C9 (Homo sapiens) (UniProt P11712); experiment: qHTS Assay for Inhibitors and Substrates of Cytochrome P450 2C9 (AID 883; active = well fitted curve in the direction sought with a large enough effect; an effect the other way counts as inactive or inconclusive; note: nearly all actives have a fitted effect of over 60% in size; note: potency is the fitted concentration of half-maximal effect); details: recombinant CYP2C9, luciferin-H luminescence, 60 min; series mostly up to 11.4 µM
# Chain of Cytochrome P450 2C9 (Homo sapiens) (P11712 whole entry, looked up): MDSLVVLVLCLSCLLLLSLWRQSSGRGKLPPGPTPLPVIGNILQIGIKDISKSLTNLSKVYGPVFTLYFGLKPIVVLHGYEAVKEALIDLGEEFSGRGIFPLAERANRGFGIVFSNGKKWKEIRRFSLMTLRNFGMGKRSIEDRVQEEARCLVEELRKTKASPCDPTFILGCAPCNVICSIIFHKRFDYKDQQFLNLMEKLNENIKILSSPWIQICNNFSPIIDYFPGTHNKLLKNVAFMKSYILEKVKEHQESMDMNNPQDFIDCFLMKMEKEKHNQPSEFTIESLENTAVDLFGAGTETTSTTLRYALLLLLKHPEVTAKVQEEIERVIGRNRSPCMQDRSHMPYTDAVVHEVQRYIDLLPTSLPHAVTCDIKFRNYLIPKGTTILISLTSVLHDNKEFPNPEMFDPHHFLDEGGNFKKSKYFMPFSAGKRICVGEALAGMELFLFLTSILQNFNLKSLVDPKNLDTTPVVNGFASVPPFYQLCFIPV
# In short: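 Luminescent read-out of deoxyluciferin hydroxylation, normalized to 57uM sulphaphenazole (AC100). Reaction: 10nM enzyme, 100uM Luciferin-H (equal to KM), 25mM KPO4, 10 min compound preincubation, then 60 min with NADPH regeneration, both at 37C.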
# [11] = biological target: Cytochrome P450 3A4 (Homo sapiens) (UniProt P08684); experiment: qHTS Assay for Inhibitors and Substrates of Cytochrome P450 3A4 (AID 884; active = well fitted curve in the direction sought with a large enough effect; an effect the other way counts as inactive or inconclusive; note: nearly all actives have a fitted effect of over 50% in size; note: potency is the fitted concentration of half-maximal effect); details: recombinant CYP3A4, Luciferin-PPXE luminescence; series mostly up to 57.1 µM
# Chain of Cytochrome P450 3A4 (Homo sapiens) (P08684 whole entry, looked up): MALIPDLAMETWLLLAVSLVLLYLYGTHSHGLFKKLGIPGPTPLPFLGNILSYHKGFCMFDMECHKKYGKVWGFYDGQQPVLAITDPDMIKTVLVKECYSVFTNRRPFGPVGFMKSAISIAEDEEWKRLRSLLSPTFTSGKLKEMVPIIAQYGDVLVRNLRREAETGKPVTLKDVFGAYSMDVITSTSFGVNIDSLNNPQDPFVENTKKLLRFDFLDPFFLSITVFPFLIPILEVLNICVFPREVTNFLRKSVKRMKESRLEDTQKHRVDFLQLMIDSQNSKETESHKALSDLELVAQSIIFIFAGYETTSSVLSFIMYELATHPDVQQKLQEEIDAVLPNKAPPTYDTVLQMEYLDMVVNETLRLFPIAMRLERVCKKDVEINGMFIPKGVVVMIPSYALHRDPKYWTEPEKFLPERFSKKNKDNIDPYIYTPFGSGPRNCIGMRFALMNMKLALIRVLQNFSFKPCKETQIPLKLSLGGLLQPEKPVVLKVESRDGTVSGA
# In short: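 Luminescent readout of luciferin produced by CYP3A4 (20 nM) dealkylation of Luciferin-PPXE, 25 uM (its KM). NADPH-driven reaction ran 60 min at RT after 10 min compound preincubation; data scaled to 57 uM ketoconazole as 100% inhibition.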
# [12] = biological target: Cytochrome P450 3A4 (Homo sapiens) (UniProt P08684); experiment: qHTS Assay for Activators of Cytochrome P450 3A4 (AID 885; active = well fitted curve in the direction sought with a large enough effect; an effect the other way counts as inactive or inconclusive; note: nearly all actives have a fitted effect of over 65% in size); details: recombinant CYP3A4, Luciferin-PPXE luminescence, 60 min; series mostly up to 11.4 µM
# In short: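 Using 20nM recombinant human CYP3A4 in potassium phosphate (200mM), substrate Luciferin-PPXE at 25uM, luminescent luciferin detection followed a 60-min RT NADPH reaction; data scaled to 57 uM ketoconazole.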
# [13] = qHTS Assay for Identification of Small Molecule Agonists for Hypoxia Response Element Signaling Pathway (AID 914; active = well fitted activation curve with a large enough effect in the signal ratio, with a control signal flat, not every such curve was filed as active; the % refers to the signal ratio; note: % of control where 0% means no effect); details: ME-180 (cervical carcinoma) HRE-bla reporter, beta-lactamase ratio, CoCl2, 17 h; activation: stronger effect = higher value
# In short: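 Positive modulation of EC50 CoCl2-induced hypoxia response element signaling is measured in ME-180 cells with a beta-lactamase reporter. Compounds are titrated, incubation runs 17 hours, and %Activity derives from the blue/green ratio.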
# [14] = biological target: Cytochrome P450 2C19 (Homo sapiens) (UniProt P33261); experiment: qHTS Assay for Inhibitors and Substrates of Cytochrome P450 2C19 (AID 899; active = well fitted curve in the direction sought with a large enough effect; an effect the other way counts as inactive or inconclusive; note: nearly all actives have a fitted effect of over 60% in size; note: potency is the fitted concentration of half-maximal effect); details: recombinant CYP2C19, luciferin-H EGE luminescence; series mostly up to 11.4 µM
# Chain of Cytochrome P450 2C19 (Homo sapiens) (P33261 whole entry, looked up): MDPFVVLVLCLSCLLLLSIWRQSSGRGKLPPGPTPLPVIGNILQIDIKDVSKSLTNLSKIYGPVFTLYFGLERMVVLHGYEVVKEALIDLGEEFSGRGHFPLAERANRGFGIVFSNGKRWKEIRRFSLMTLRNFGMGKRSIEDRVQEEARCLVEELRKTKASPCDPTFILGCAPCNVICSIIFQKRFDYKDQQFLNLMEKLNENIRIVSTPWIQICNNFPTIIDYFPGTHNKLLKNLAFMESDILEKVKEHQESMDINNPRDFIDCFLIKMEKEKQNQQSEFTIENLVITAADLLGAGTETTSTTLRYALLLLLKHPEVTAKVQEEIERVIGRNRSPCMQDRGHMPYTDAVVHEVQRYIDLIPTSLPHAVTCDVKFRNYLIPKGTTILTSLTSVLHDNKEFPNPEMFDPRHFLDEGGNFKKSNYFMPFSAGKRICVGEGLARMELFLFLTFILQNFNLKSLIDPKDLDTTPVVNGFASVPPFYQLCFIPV
# In short: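 Luminescence readout of luciferin formed from 10uM Luciferin-H EGE (KM level) by 5 nM CYP2C19 in 50mM KPO4. 60 min NADPH-driven reaction at 37C after 10 min compound preincubation; data scaled to 57uM ketoconazole inhibition.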
# [15] = biological target: Cytochrome P450 2D6 (Homo sapiens) (UniProt P10635); experiment: qHTS Assay for Inhibitors and Substrates of Cytochrome P450 2D6 (AID 891; active = well fitted curve in the direction sought with a large enough effect; an effect the other way counts as inactive or inconclusive; note: nearly all actives have a fitted effect of over 60% in size; note: potency is the fitted concentration of half-maximal effect); details: recombinant CYP2D6, luciferin-ME EGE luminescence; series mostly up to 11.4 µM
# Chain of Cytochrome P450 2D6 (Homo sapiens) (P10635 whole entry, looked up): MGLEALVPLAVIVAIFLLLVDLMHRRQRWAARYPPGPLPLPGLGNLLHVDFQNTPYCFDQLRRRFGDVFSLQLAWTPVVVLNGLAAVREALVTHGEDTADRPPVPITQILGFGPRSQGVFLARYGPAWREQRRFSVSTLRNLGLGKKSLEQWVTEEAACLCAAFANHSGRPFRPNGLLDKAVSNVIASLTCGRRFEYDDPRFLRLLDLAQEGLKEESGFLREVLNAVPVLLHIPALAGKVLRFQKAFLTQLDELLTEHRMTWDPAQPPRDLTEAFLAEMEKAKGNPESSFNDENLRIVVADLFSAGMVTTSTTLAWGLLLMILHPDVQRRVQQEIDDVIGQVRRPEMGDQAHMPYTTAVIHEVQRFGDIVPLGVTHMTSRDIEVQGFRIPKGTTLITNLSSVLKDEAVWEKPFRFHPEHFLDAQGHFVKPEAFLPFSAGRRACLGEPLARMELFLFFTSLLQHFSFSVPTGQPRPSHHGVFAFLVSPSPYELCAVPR
# In short: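 Luminescent read-out of luciferin formed by 5 nM human CYP2D6 demethylating 30 uM Luciferin-ME EGE (Km level) over 60 min at room temperature after NADPH regeneration addition. Data normalized to full inhibition by 1.43 uM quinidine.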
Structure (SMILES),Potency [1],"activity change, negative = inhibition [2]",Potency [3],"activity change, negative = inhibition [4]","activity, negative = inhibition [5]",Potency [6],Potency [7],Potency [8],Potency [9],Potency [10],Potency [11],Potency [12],activation [13],Potency [14],"activity change, negative = inhibition [3]",Potency [15],"activity change, negative = inhibition [11]"
COc1ccc(/C=C(\C#N)C(N)=O)c(OC)c1,> 11.4 µM,2.38%,1.58 µM (active),17.1%,3.37%,> 46 µM,> 9.22 µM,inactive,inactive,inactive,2.51 µM (active),inactive,-21.9%,–,–,–,–
Nc1[nH]c(=S)[nH]c(=O)c1N=Nc1c(Br)cc(S(N)(=O)=O)cc1Br,> 11.4 µM,1.56%,3.16 µM (active),-0.337%,12%,> 46 µM,> 9.22 µM,inactive,inactive,inactive,–,–,–,inactive,–,–,–
Oc1c(Br)cc(CN(Cc2cc(Br)c(O)c(Br)c2)C2CCCCC2)cc1Br,> 11.4 µM,11.3%,–,-14%,-10.4%,> 46 µM,> 9.22 µM,inactive,inactive,2.51 µM (active),–,–,–,–,-5.7% [at 2.29 µM],2.51 µM (active),–
O=C(O)c1ccc(SSc2ccc(C(=O)O)cn2)nc1,> 11.4 µM,-2.82%,3.16 µM (active),5.74%,15.8%,> 46 µM,> 9.22 µM,inactive,inactive,1.58 µM (active),–,–,–,2.51 µM (active),–,–,–
CCCCC[C@@H](O)[C@@H]1C(=O)O[C@@H](C)[C@@H](O)\C=C/C=C\C=C/C=C\C=C(\C)[C@H](O)C[C@H](O)C[C@H](O)C[C@H](O)C[C@H](O)C[C@H](O)C[C@@H]1O,> 11.4 µM,-1.52%,–,-11.4%,11%,> 46 µM,> 9.22 µM,inactive,inactive,inactive,–,–,–,3.98 µM (active),3.3% [at 2.29 µM],inactive,–
COc1ccc2c(Cl)cc(NC(=S)Nc3ccccc3)nc2c1,10.6 µM,9.58%,0.398 µM (active),12.1%,2.27%,> 46 µM,> 9.22 µM,inactive,inactive,–,–,–,–,–,–,–,67.2% [at 11.4 µM]
O=C(O)/C(=C\c1ccccc1)Cc1ccccc1,> 11.4 µM,-5.32%,inactive,3.67%,5.03%,> 46 µM,> 9.22 µM,inactive,inactive,–,–,–,–,–,–,–,30.2% [at 11.4 µM]
O=C(O)CC(CC(=O)O)n1cccc1,> 11.4 µM,5.34%,inactive,8.97%,-7.74%,> 46 µM,> 9.22 µM,inactive,inactive,inactive,–,–,–,inactive,–,inactive,-36.6% [at 11.4 µM]
N=C(N)SCCN1CCCCC1,> 11.4 µM,10.8%,inactive,0.176%,-0.606%,> 46 µM,> 9.22 µM,inactive,inactive,inactive,–,–,–,inactive,–,inactive,-31.7% [at 11.4 µM]
O=S(=O)(O)c1cc(O)c2c(N=Cc3ccccc3O)cc(S(=O)(=O)O)cc2c1,> 11.4 µM,-14.5%,–,8.24%,-1.77%,> 46 µM,> 9.22 µM,inactive,inactive,3.16 µM (active),–,–,–,1.58 µM (active),-23.7% [at 2.29 µM],–,–
S=C(S)NCCCn1ccnc1,> 11.4 µM,7.59%,3.16 µM (active),-2.39%,6.25%,> 46 µM,> 9.22 µM,inactive,inactive,2 µM (active),–,inactive,–,–,–,0.794 µM (active),–
O=C1c2ccccc2N[C@H](c2cc(Cl)cc(Cl)c2O)N1CCc1ccccn1,> 11.4 µM,-16.9%,–,5.29%,-24.9%,> 46 µM,> 9.22 µM,inactive,inactive,3.16 µM (active),–,inactive,–,3.98 µM (active),5.8% [at 2.29 µM],–,–
